Values joined by “and” are separate entries in the source; they are usually repeats but may differ in a detail not shown here. Equal entries are not always repeated. About 2,000 (36%) of roughly 5,500 compounds were called active. Inconclusive results (about 18%) are left out. Cut-off read from the data, not from the text of the source: active = normalized growth mostly below about 0.91 (no sharp cut-off); inconclusive = no clear call, values can overlap the other calls; inactive = mostly above about 0.92. The list shows a part of the results.
Assay: chemical genetic growth profiling, strain panel (AID 1159580);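 note: tested at 20 µM; growth read once vehicle control cultures reached saturation at 30 °C; 1 = growth at the plate median or of vehicle wells; lower values mean less growth of the strain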
Conditions: S. cerevisiae deletion strains, growth OD
[1] = locus YDR150W, strain NUM1, hits give low values
[2] = locus YGR229C, strain SMI1, hits give low values
[3] = locus YMR307W, strain GAS1, hits give low values
[4] = locus YNL153C, strain GIM3, hits give low values
[5] = locus YNL322C, strain KRE1, hits give low values
[6] = locus YPL055C, strain LGE1, hits give low values

Measured: normalized growth

Cc1c(C)c2c(c(C)c1O)CCC(C)(CCCC(C)CCCC(C)CCCC(C)C)O2 (centres undefined)
inactive: locus YAL021C, strain ccr4, hits give low values 1 | locus YAL026C, strain drs2, hits give low values 0.972 | locus YAL030W, strain snc1, hits give low values 0.983 | locus YBL061C, strain skt5, hits give low values 0.989 | locus YBR009C, strain hhf1, hits give low values 0.965 | locus YBR021W, strain FUR4, hits give low values 1.03 | locus YBR023C, strain chs3, hits give low values 0.988 | locus YBR171W, strain sec66, hits give low values 0.986 | locus YBR229C, strain ROT2, hits give low values 1 | locus YBR231C, strain swc5, hits give low values 0.935 | locus YBR279W, strain paf1, hits give low values 0.99 | locus YCL011C, strain gbp2, hits give low values 0.972 | locus YCL016C, strain dcc1, hits give low values 0.982 | locus YCL029C, strain bik1, hits give low values 1 | locus YCL061C, strain MRC1, hits give low values 0.987 | locus YCL069W, strain vba3, hits give low values 0.988 | locus YCR088W, strain abp1, hits give low values 0.985 | locus YDL005C, strain med2, hits give low values 0.983 | locus YDL035C, strain GPR1, hits give low values 1.02 | locus YDL040C, strain nat1, hits give low values 0.99 | locus YDL074C, strain BRE1, hits give low values 1.02 | locus YDL101C, strain DUN1, hits give low values 1.01 | locus YDL134C, strain PPH21, hits give low values 1.01 | locus YDL185W, strain tfp1, hits give low values 1 | locus YDL192W, strain arf1, hits give low values 1.02 | locus YDR001C, strain nth1, hits give low values 0.981 | locus YDR069C, strain doa4, hits give low values 0.968 | locus YDR101C, strain arx1, hits give low values 1.01 | locus YDR137W, strain rgp1, hits give low values 0.966 | [1] 1.01 | locus YDR159W, strain sac3, hits give low values 0.956 | locus YDR162C, strain NBP2, hits give low values 0.993 | locus YDR195W, strain ref2 0.949 | locus YDR297W, strain sur2, hits give low values 0.978 | locus YDR318W, strain mcm21, hits give low values 1 | locus YDR334W, strain swr1, hits give low values 0.985 | locus YDR335W, strain msn5, hits give low values 0.988 | locus YDR388W, hits give low values 0.976 | locus YDR392W, strain spt3, hits give low values 0.929 | locus YDR502C, strain sam2, hits give low values 0.987 | locus YEL003W, strain gim4, hits give low values 0.979 | locus YEL037C, strain rad23, hits give low values 0.987 | locus YEL061C, strain CIN8 (second series), hits give low values 0.983 | locus YEL061C, strain CIN8, hits give low values 1.01 | locus YER015W, strain faa2, hits give low values 0.986 | locus YER016W, strain bim1, hits give low values 0.975 | locus YER110C, hits give low values 1 | locus YER111C, strain swi4, hits give low values 0.985 | locus YER155C, strain BEM2 (second series), hits give low values 0.97 | locus YER155C, strain BEM2, hits give low values 1 | locus YER167W, strain BCK2, hits give low values 1.01 | locus YFR010W, strain ubp6, hits give low values 0.988 | locus YGL078C, strain dbp3, hits give low values 0.999 | locus YGL086W, strain mad1, hits give low values 1.02 | locus YGL167C, strain pmr1, hits give low values 0.968 | locus YGL173C, strain kem1, hits give low values 0.985 | locus YGL227W, strain vid30, hits give low values 0.977 | locus YGL240W, strain doc1, hits give low values 0.981 | locus YGL248W, strain PDE1, hits give low values 1.01 | locus YGL253W, strain hxk2, hits give low values 0.995 | locus YGR078C, strain PAC10, hits give low values 1 | locus YGR135W, strain pre9, hits give low values 1.02 | [2] 1.02 | locus YGR252W, strain gcn5, hits give low values 0.95 | locus YHR013C, strain ard1, hits give low values 0.928 | locus YHR027C, strain rpn1, hits give low values 0.993 | locus YHR030C, strain SLT2, hits give low values 1.01 and 0.996 | locus YHR079C, strain IRE1 (second series), hits give low values 1 | locus YHR079C, strain IRE1, hits give low values 1.02 | locus YHR094C, strain hxt1, hits give low values 1 | locus YHR129C, strain ARP1, hits give low values 1.01 | locus YHR142W, strain chs7, hits give low values 0.994 | locus YHR200W, strain rpn10, hits give low values 0.995 | locus YIL066C, strain RNR3, hits give low values 1.01 | locus YIL073C, strain SPO22, hits give low values 1.05 | locus YIL125W, strain kgd1, hits give low values 1.03 | locus YIR030C, strain dcg1, hits give low values 0.997 | locus YJL092W, strain hpr5, hits give low values 0.975 | locus YJL095W, strain BCK1 (second series), hits give low values 0.989 | locus YJL095W, strain BCK1, hits give low values 0.998 and 1 | locus YJL115W, strain asf1, hits give low values 0.985 | locus YJL129C, strain trk1, hits give low values 1.02 | locus YJL134W, strain LCB3, hits give low values 1 | locus YJL154C, strain vps35, hits give low values 0.987 | locus YJL164C, strain tpk1, hits give low values 1.01 | locus YJL166W, strain qcr8, hits give low values 0.993 | locus YJL168C, strain set2, hits give low values 1 | locus YJL187C, strain SWE1 (second series), hits give low values 0.997 | locus YJL187C, strain SWE1, hits give low values 0.982 | locus YJR043C, strain POL32, hits give low values 1 | locus YJR066W, strain TOR1, hits give low values 0.972 | locus YKL009W, strain mrt4, hits give low values 0.969 | locus YKL068W, hits give low values 0.993 | locus YKL085W, strain MDH1 (second series), hits give low values 0.99 | locus YKL085W, strain MDH1, hits give low values 0.99 | locus YKL160W, strain elf1, hits give low values 1.01 | locus YKL190W, strain CNB1, hits give low values 1 | locus YKR001C, strain vps1, hits give low values 0.996 | locus YKR026C, strain gcn3, hits give low values 0.986 | locus YKR091W, strain srl3, hits give low values 0.982 | locus YLL001W, strain dnm1, hits give low values 0.983 | locus YLL026W, hits give low values 0.982 | locus YLL041C, strain sdh2, hits give low values 0.985 | locus YLR027C, strain aat2, hits give low values 0.993 | locus YLR039C, strain RIC1, hits give low values 1.02 | locus YLR058C, strain SHM2, hits give low values 1 | locus YLR102C, strain apc9, hits give low values 1 | locus YLR113W, strain HOG1, hits give low values 0.966 | locus YLR221C, strain rsa3, hits give low values 1.01 | locus YLR258W, strain gsy2, hits give low values 0.967 | locus YLR262C, strain YPT6 (second series), hits give low values 0.98 | locus YLR262C, strain YPT6, hits give low values 1.01 | locus YLR268W, strain sec22, hits give low values 1.01 | locus YLR320W, strain mms22, hits give low values 0.988 | locus YLR330W, strain CHS5, hits give low values 1 | locus YLR342W, strain FKS1 (second series), hits give low values 1.02 | locus YLR342W, strain FKS1, hits give low values 0.978 | locus YLR357W, strain rsc2, hits give low values 1 | locus YLR370C, strain arc18, hits give low values 0.995 | locus YLR371W, strain rom2, hits give low values 1.04 | locus YLR384C, strain iki3, hits give low values 0.978 | locus YLR418C, strain cdc73, hits give low values 0.968 | locus YML016C, strain PPZ1, hits give low values 1 | locus YML032C, strain rad52, hits give low values 0.987 | locus YML120C, strain ndi1, hits give low values 1.03 | locus YML124C, strain tub3, hits give low values 0.993 | locus YMR058W, strain fet3, hits give low values 1.01 | locus YMR078C, strain ctf18, hits give low values 1.02 | locus YMR125W, strain sto1, hits give low values 0.95 | locus YMR129W, hits give low values 0.979 | locus YMR205C, strain PFK2, hits give low values 0.933 | locus YMR223W, strain ubp8, hits give low values 1 | locus YMR231W, strain pep5, hits give low values 0.977 | locus YMR263W, strain SAP30, hits give low values 1.01 | [3] 1.01 | locus YNL067W, strain RPL9B, hits give low values 1 | locus YNL071W, strain lat1, hits give low values 0.994 | [4] 1.01 | locus YNL183C, strain NPR1, hits give low values 0.961 | locus YNL209W, strain ssb2, hits give low values 0.984 | locus YNL233W, strain BNI4, hits give low values 1.02 | locus YNL248C, strain rpa49, hits give low values 1.03 | locus YNL250W, strain rad50, hits give low values 1.01 | locus YNL271C, strain bni1, hits give low values 0.988 | locus YNL298W, strain CLA4, hits give low values 0.965 | locus YNL307C, strain MCK1, hits give low values 1 | locus YNL322C, strain KRE1 (second series), hits give low values 0.994 | [5] 1 | locus YNR049C, strain mso1, hits give low values 0.988 | locus YNR052C, strain pop2, hits give low values 1.02 | locus YOL012C, strain htz1 0.962 | locus YOL147C, strain pex11, hits give low values 0.997 | locus YOR001W, strain rrp6, hits give low values 1.02 | locus YOR061W, strain CKA2, hits give low values 1.01 | locus YOR069W, strain VPS5, hits give low values 1 | locus YOR070C, strain gyp1, hits give low values 0.988 | locus YOR080W, strain dia2, hits give low values 0.985 | locus YOR083W, strain WHI5, hits give low values 1.01 | locus YOR106W, strain vam3, hits give low values 1.01 | locus YOR136W, strain idh2, hits give low values 1.01 | locus YOR144C, strain elg1, hits give low values 0.985 | locus YOR184W, strain ser1, hits give low values 0.999 | locus YOR231W, strain MKK1, hits give low values 0.972 | locus YOR265W, strain rbl2, hits give low values 0.996 | locus YOR270C, strain vph1, hits give low values 1.09 | locus YOR290C, strain snf2, hits give low values 1 | locus YOR316C, strain cot1, hits give low values 0.995 | locus YPL051W, strain arl3, hits give low values 1.01 | [6] 1.01 | locus YPL078C, strain atp4, hits give low values 1.02 | locus YPL106C, strain sse1, hits give low values 0.966 | locus YPL240C, strain hsp82, hits give low values 0.98 | locus YPL256C, strain CLN2, hits give low values 1.02 | locus YPR119W, strain clb2, hits give low values 0.997 | locus YPR141C, strain kar3, hits give low values 1 | locus YPR163C, strain tif3, hits give low values 1 | locus YPR167C, strain met16, hits give low values 0.984 | strain wtn01, hits give low values 1.01

Cc1c(C)c2c(c(C)c1O)CCC(C)(CN1CCN(c3cc(N4CCCC4)nc(N4CCCC4)n3)CC1)O2 (centres undefined)
active: locus YAL040C, strain CLN3, hits give low values 0.579 | locus YER002W, strain NOP16, hits give low values 1.15 [resistant] | locus YNL175C, strain NOP13, hits give low values 1.09 [resistant]
inactive: locus YCL061C, strain MRC1 (second series), hits give low values 0.993 | [1] 0.997 | locus YDR363W, strain ESC2, hits give low values 0.96 | [2] 0.944 | locus YJR075W, strain HOC1, hits give low values 0.959 | [3] 1 | locus YNL128W, strain TEP1, hits give low values 1.07 | [4] 0.995 | locus YNL197C, strain WHI3, hits give low values 1.08 | locus YNL224C, strain SQS1, hits give low values 1.07 | [5] 0.961 | locus YOR083W, strain WHI5 (second series), hits give low values 1.04 | [6] 0.891

Source: PubChem BioAssay AID1159580 (chemical genetic matrix, 2015)
